An excerpt weighted towards active compounds, which were near 1.6% of everything screened.
KCNQ2 inh: blocks the rat KCNQ2 potassium channel | O88943 | CHO-K1 KCNQ2, FluxOR thallium flux, 20 min; stronger effect = lower value | B-score at 10 µM | actives 1.1% (n = 310,000) | AID 2156;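 active = fluorescence ratio B-score at most minus 3 library SDs, with starting brightness B-score within 2 library SDs, cut at about -5.5 in these data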
Target sequence (O88943 whole entry, looked up): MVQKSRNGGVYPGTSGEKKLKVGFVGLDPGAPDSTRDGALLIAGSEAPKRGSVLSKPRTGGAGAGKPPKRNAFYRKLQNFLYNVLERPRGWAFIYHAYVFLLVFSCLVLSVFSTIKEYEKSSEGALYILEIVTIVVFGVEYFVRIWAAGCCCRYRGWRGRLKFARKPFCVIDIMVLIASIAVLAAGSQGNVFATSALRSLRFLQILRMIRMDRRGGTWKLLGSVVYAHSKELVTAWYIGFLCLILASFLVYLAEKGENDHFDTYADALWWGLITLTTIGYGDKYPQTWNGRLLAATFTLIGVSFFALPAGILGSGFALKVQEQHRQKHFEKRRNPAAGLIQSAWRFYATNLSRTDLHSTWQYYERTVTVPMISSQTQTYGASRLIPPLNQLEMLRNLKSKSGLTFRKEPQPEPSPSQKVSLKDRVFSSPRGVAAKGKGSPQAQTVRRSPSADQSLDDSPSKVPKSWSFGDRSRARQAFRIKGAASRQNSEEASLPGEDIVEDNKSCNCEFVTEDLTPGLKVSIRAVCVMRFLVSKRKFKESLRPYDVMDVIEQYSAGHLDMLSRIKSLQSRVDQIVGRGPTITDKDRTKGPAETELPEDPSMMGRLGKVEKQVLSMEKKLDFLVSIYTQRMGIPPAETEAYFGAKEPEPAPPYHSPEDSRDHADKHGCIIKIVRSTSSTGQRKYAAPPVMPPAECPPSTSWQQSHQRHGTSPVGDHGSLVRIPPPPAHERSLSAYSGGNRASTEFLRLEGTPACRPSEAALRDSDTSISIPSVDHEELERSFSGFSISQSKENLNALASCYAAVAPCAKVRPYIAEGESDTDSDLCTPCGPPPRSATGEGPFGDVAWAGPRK
KCNQ2 enhance: potentiators of rat KCNQ2 potassium channel; B-score at 10 µM; O88943; CHO-K1 KCNQ2, FluxOR thallium flux fluorescence; stronger effect = higher value; actives 0.54% (n = 310,000);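 active = fluorescence ratio B-score at least 3 SD of library B-scores, with initial fluorescence B-score within 3 of them, cut at about 5.3 in these data; same plate scores as AID 2156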;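 note: B-score of peak minus minimum over baseline fluorescence ratio after K+ and Tl+ stimulus; positive B-score means potentiation of KCNQ2 with more thallium influx and brighter signal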
Kir21 conf inh: confirmation of mouse Kir2.1 potassium channel inhibitors. Kir2.1-expressing cells, FluxOR thallium flux fluorescence; stronger effect = lower value. Tl flux remaining, % of negative control (stronger effect = lower value), % at 10 µM. actives 41% (n = 2,300). AID 2032. shares compounds with KCNQ2 enhance;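 active = Primary-screen hit whose thallium flux fell at least 3 control SD below untreated wells in both duplicates, with normal baseline fluorescence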;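 note: 0% = blank wells without stimulus and 100% = stimulated no-compound controls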
HEK293 ctr: parental HEK293 activity in Kir2.1 inhibitor counter-screen; shares compounds with KCNQ2 enhance; parental HEK293 cells, FluxOR thallium flux fluorescence; 0% = unstimulated blank wells; FluxOR signal as % of negative control (100 = no effect), % at 10 µM; actives 19% (n = 2,300); AID 2105;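 active = dye signal at least 3 control SD above or below untreated wells in both duplicates, raw fluorescence within 3, either direction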;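 note: percent is based on the flux ratio of peak minus minimum fluorescence over baseline F0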
CHO-K1 Tl ctr: parental CHO-K1 activity in KCNQ2 potentiator counter-screen. shares compounds with KCNQ2 enhance. parental CHO-K1 cells, FluxOR thallium flux fluorescence; zero = vehicle mean+3SD, 100% = vehicle-minus-blank window. activity increase over 3SD of controls, % at 10 µM. actives 43% (n = 1,200). AID 2282;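 active = signal rise of at least 3 SD above the untreated control mean, in both duplicate wells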;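 note: counter screen of KCNQ2 potentiator hits so any rise reflects channel-independent effects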
KCNQ1 sel pot: human KCNQ1 counter-target activity of KCNQ2 potentiators. shares compounds with KCNQ2 enhance. CHO KCNQ1 stable, FluxOR thallium flux fluorescence; beyond 3SD, as % of vehicle-control signal. activation over 3SD threshold, % at 10 µM. actives 28% (n = 1,200). AID 2283;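 active = fluorescence ratio rise of at least 3 SD of vehicle wells above their mean, in both replicate wells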;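 note: 0% = vehicle mean plus 3 SD and 100% = vehicle minus unstimulated blank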
KCNQ2 pot conf: rat KCNQ2 channel potentiator confirmation | actives 68% (n = 1,200) | potentiation, less the hit threshold, % at 10 µM | AID 2287 | shares compounds with KCNQ2 enhance | CHO-KCNQ2 cells, FluxOR thallium flux fluorescence;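 active = fluorescence ratio rising 3 SD or more over the vehicle control mean in both replicates, plus primary screen hit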;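 note: peak minus minimum thallium fluorescence divided by baseline after K/Tl stimulus; 0% = vehicle mean plus 3 SD and 100% = vehicle minus unstimulated blank difference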
Kir2-1 sel: tests whether KCNQ2 potentiators also affect mouse Kir2.1; shares compounds with KCNQ2 enhance; HEK293 Kir2.1, FluxOR thallium flux fluorescence; activity over 3SD threshold, % at 10 µM; actives 2% (n = 1,200); AID 2345;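 active = fluorescence ratio rise of at least 3 SD above the vehicle-control mean, seen in both replicates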;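 note: 0% = vehicle mean plus 3 SD and 100% = vehicle minus no-stimulus blank window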
KCNQ2 W236L MoA: rat KCNQ2 W236L mutant potentiation by KCNQ2 potentiators. shares compounds with KCNQ2 enhance. CHO KCNQ2-W236L, automated patch clamp current. AID 2558. current increase over 3SD of negative controls (%), stronger effect = higher value, % at 25 µM. actives 10% (n = 940);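 active = current increase at least 3 SD of the untreated controls above them in both duplicate recordings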
Active calls of the source: *; i = inactive; · = no result shown.

SMILES	KCNQ2 inh	KCNQ2 enhance	Kir21 conf inh	HEK293 ctr	others
O=C(/C=C/c1ccc([N+](=O)[O-])cc1)/C=C/c1ccco1	-6.07*	-6.07	i	i
COc1ccc(NC(=O)c2cnc(SC)nc2C)c(OC)c1	i	0.03	·	·
Cc1cc(C)c2ccc(N)nc2c1O	i	12.3*	i	i	CHO-K1 Tl ctr=-0.9;KCNQ1 sel pot=-24.1;KCNQ2 pot conf=11.7*;Kir2-1 sel=-36.1;KCNQ2 W236L MoA=i
CCCCCN(C(=O)NC(=O)Nc1ccccc1C)S(=O)(=O)c1ccccc1	i	0.15	·	·
CCN(c1ccccc1)S(=O)(=O)c1ccc(F)c(C(=O)O)c1	i	1.67	·	·
O=C(c1ccccc1)C1CCN(C(=O)C2CCC(=O)N(Cc3ccccc3F)C2)CC1 (stereo not given)	i	·	·	·
COc1ccc(CN2CCN(S(=O)(=O)c3ccccc3)CC2)c(OC)c1OC	i	0.68	·	·
CCOC(=O)c1nc(C)sc1-c1ccnn1S(=O)(=O)c1ccc(C)cc1	i	0.72	·	·
CS(=O)(=O)Cc1cccc(C(=O)NC2CCSc3ccccc32)c1 (stereo not given)	i	1.16	·	·
COc1ccccc1NC(=O)/C(C#N)=C/c1cccnc1	i	·	·	·
CC(C)(C)C(=O)NC(=S)NNC(=O)c1ccc(Cl)cc1Cl	i	5.01	·	·
CN(C)CC1CCCCC1OC(=O)c1ccc(Cl)cc1 (stereo not given)	i	0.35	·	·
CCn1cc(C2=NC(C)CO2)c2ccccc21 (stereo not given)	i	0.41	·	·
O=C(COC(=O)C1(c2ccc(F)cc2)CCCC1)NCc1ccc2c(c1)OCO2	i	·	·	·
CCCn1c(=N)n(CC(O)COc2ccc(C)cc2)c2ccccc21 (stereo not given)	i	1.52	·	·
COc1ccc(S(=O)(=O)NCCSCc2ccco2)cc1C	i	·	·	·
COc1ccc(OC)c(C2C(C(=O)c3cccs3)=C(O)C(=O)N2CCN2CCOCC2)c1 (stereo not given)	i	0.04	·	·
O=C(N/N=C/c1cccc(Oc2ccccc2)c1)c1cccc(O)c1	i	·	74.0%*	i
O=C(CC1CC2CCC1C2)NCCc1ccc(Cl)cc1 (stereo not given)	i	5.92*	·	·	CHO-K1 Tl ctr=-0.3;KCNQ1 sel pot=-16.7;KCNQ2 pot conf=0.8*;Kir2-1 sel=-74.7;KCNQ2 W236L MoA=i
COc1ccc2ccccc2c1CN(C)Cc1ccccc1	i	1.68	·	·
Cc1ccc(CSc2nnc([C@@H]3CCCN3C(=O)OC(C)(C)C)o2)cc1	i	·	50.0%*	66.5%*
CCOc1ccccc1N(C(=O)c1ccccc1Cl)C1=NC(C)(C)CS1	i	·	·	·
CC[n+]1oc(-c2ccccc2)cc1C	i	0.35	·	·
COc1ccc2nc(C)cc(NCc3ccc(F)cc3)c2c1	i	·	·	·
CCOC(=O)C(NC(=O)c1ccccc1Cl)(Nc1ccc(C(F)(F)F)cc1)C(F)(F)F (stereo not given)	i	·	·	·
SMILES	KCNQ2 inh	KCNQ2 enhance	Kir21 conf inh	HEK293 ctr	others
O=C(N1CCN(c2ccccc2)CC1)C12CC3CC(CC(C3)C1)C2	i	·	·	·
O=C(CSc1ncnc2c1oc1ccccc12)c1cccs1	i	0.98	·	·
O=C(NCCCCc1ccccc1)Nc1ccc(F)cc1	i	2.15	·	·
Cc1cccc([C@@H]2[C@@H]3C(=O)N(Cc4ccccc4)C(=O)[C@@H]3[C@]3(CC(C)C)C(=O)N(c4cccc(F)c4)C(=O)N23)c1	i	0.18	·	·
CCCCCCn1c(=O)[nH]c2c(c1=O)CCC2	i	0.1	·	·
CCc1nnc2c(N(C)S(=O)(=O)c3ccc(C)cc3)nc3ccccc3n12	i	1.4	·	·
COc1ccccc1CNCC(O)(c1ccc(F)cc1)c1ccc(F)cc1	i	·	53.0%*	i
COc1cc(C(=O)NC(=S)Nc2ccccc2N2CCOCC2)cc(OC)c1OC	i	·	·	·
COc1ccc(C2=NS(=O)(=O)N(C)C(C(=O)NCc3cccs3)=C2)cc1OC	i	0.66	·	·
c1ccc(-c2n[nH]c3c2CCC3)cc1	i	·	·	·
CCN(Cc1ccc(C#CCCO)cc1)CC1CCCN(CCc2cccc(F)c2)C1 (stereo not given)	i	·	53.0%*	i
C/C(=N\Nc1nc(-c2cc(C)ccc2C)cs1)c1cc2c(ccc3ccccc32)oc1=O	i	1.6	·	·
CC(C)[C@H](NC(=O)NC1CCCC1)C(=O)O	i	0.19	·	·
O=C1CN(C(=O)CCCc2c[nH]c3ccccc23)c2ccccc2N1	i	·	50.5%*	i
O=c1c2[nH]c3ccc(F)cc3c2nc2n1CCCS2	i	1.66	·	·
O=C(Nc1ccc(C(F)(F)F)cc1)c1cc(S(=O)(=O)NCC2COc3ccccc3O2)ccc1F (stereo not given)	i	0.01	·	·
CC(C)(C)OC(=O)n1cc(C(=O)c2ccccc2O)cn1	i	·	·	·
Cc1cc(C)c2nc(N3CCC(C(=O)NCCCN4CC(C)CC(C)C4)CC3)sc2c1 (stereo not given)	-6.42*	-6.42	50.0%*	i
CCc1ccc(CNC(=O)C2CCN(S(=O)(=O)N3CCC(C)CC3)CC2)cc1	i	6.89*	i	i	CHO-K1 Tl ctr=-13.7;KCNQ1 sel pot=-6.7;KCNQ2 pot conf=-7.5;Kir2-1 sel=-27.8
CC(C)(C)SCCNC(=O)COc1ccc(Cl)cc1	i	·	·	·
C=CCNC(=S)NC(=O)c1ccc(C)c(Br)c1	i	5.67*	i	i	CHO-K1 Tl ctr=22.1*;KCNQ1 sel pot=-26.2;KCNQ2 pot conf=-11.6;Kir2-1 sel=-40.2
C=CCN(CC=C)C(=S)NC(=O)c1ccc(OC)c(Br)c1	i	7.23*	i	336.5%*	CHO-K1 Tl ctr=1.9*;KCNQ1 sel pot=19.7*;KCNQ2 pot conf=20.1*;Kir2-1 sel=-25.4;KCNQ2 W236L MoA=i
COc1cccc(CNC(=O)C2CCN(S(=O)(=O)c3ccc(Br)s3)CC2)c1	i	7.31*	i	i	CHO-K1 Tl ctr=-4.6;KCNQ1 sel pot=-23.1;KCNQ2 pot conf=9.6*;Kir2-1 sel=-48.2;KCNQ2 W236L MoA=i
CC(COc1ccc(C(C)C)cc1)NC(=O)c1ccc(Br)o1 (stereo not given)	i	·	·	·
